A number with no mark means an inactive call. Inconclusive results are not listed. Activity calls are given as the source filed them. Unless noted, calls follow the shape of the dose curve; as a rule, active = well fitted curve in the direction sought with a large enough effect in the repeat runs; inconclusive = weak or mixed curves; inactive = no such curve, though single readings can be large; an effect the other way counts as inactive or inconclusive.

A short description of assay [1]: qHTS assay to identify small molecule antagonists of the androgen receptor (AR) signaling pathway using the MDA cell line in the presence of 0.5 nM R1881 - cell viability counter screen (AID 1259242). Also: nearly all actives have a fitted effect of over 45% in size. The essentials: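 Counter screen for cytotoxicity run in the same wells as the AR antagonist reporter screen: MDA-kb2 cells were treated 16 hr with test compounds and 0.5 nM R1881, then live-cell protease activity was measured by fluorescence.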

Assay [2] is described as follows: qHTS assay to identify small molecule phospholipidosis (PLD) inducers (AID 1259344; active = well fitted curve in the direction sought with a large enough effect; an effect the other way counts as inactive or inconclusive). Summed up: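 Fluorescent phospholipid staining (LipidTOX Red) measured by automated microscopy in fixed HepG2 cells after 24 h treatment; nuclei counterstained with Hoechst 33342; amiodarone as reference inducer.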
Assay [3] can be described thus: qHTS assay to identify small molecule HDAC inhibitors (AID 1259364). Also: nearly all actives have a fitted effect of over 45% in size. Also: potency is read from the fitted curve at half-maximal effect. Summed up:
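Luminescence from a cell-permeant luminogenic class I/II HDAC substrate reports endogenous deacetylase activity in intact HCT-116 cells treated with compounds for 2 h.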

Assay [4] can be described thus: qHTS assay to identify small molecule HDAC inhibitors - cell viability counter screen (AID 1259365). Also: series mostly up to about 92 µM; nearly all actives have a fitted effect of over 50% in size. The essentials: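 To flag cytotoxic hits, 1,500 wild-type HCT-116 cells per well, plated the day before, receive test compounds for 2hr at 37 C before CellTiter-Glo reagent and a luminescence read.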
Assay [5] is described as follows: qHTS assay to identify small molecule agonists of the sonic hedgehog signaling (Shh) pathway - cell viability counter screen (AID 1259366). Also: nearly all actives have a fitted effect of over 50% in size. Summed up: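 Fluorescence from CellTiter-Fluor reports live cells in this counter screen. NIH/3T3-derived Gli1-Luc reporter cells receive test compounds for 24hr at 37C; reagent goes in at 23hr.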
A short description of assay [6]: qHTS assay to identify small molecule antagonists of the sonic hedgehog signaling (Shh) pathway - cell viability counter screen (AID 1259367). Also: nearly all actives have a fitted effect of over 55% in size. The essentials: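 Using CellTiter-Fluor, viability of Gli1-Luc reporter 3T3 cells is read by fluorescence in the wells used for the Shh luciferase assay. Treatment lasts 23 hr with conditioned medium, then reagent 1 hr at 37C.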

Assay [7] can be described thus: qHTS assay to identify small molecule agonists of the sonic hedgehog signaling (Shh) pathway (AID 1259368; calls by dose curve;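 also: NIH/3T3-derived 3T3Gli1-Luc cells carrying a stable Gli1-driven firefly luciferase reporter; series mostly up to about 92 µM; nearly all actives have a fitted effect of over 15% in size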). Summed up:
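3T3Gli1-Luc (NIH/3T3 clone, stable Gli1-Luc); 4 hr pre-incubation, then cpd in DMSO 24 hr, 37 C/5% CO2; luciferase reagent 30 min RT; luminescence.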

Assay [8] in a line: qHTS assay to identify small molecule antagonists of the sonic hedgehog signaling (Shh) pathway (AID 1259369; calls by dose curve; also: nearly all actives have a fitted effect of over 45% in size). The essentials:
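3T3Gli1-Luc, conditioned-medium-stimulated, 24hr cpd, 37C/5% CO2; Gli1-driven firefly Luc luminescence after 30min RT with luciferase reagent. Cells plated 4hr before cpd.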

Assay [9] is described as follows: qHTS assay to identify small molecule agonists of the androgen receptor (AR) signaling pathway in the presence of an antagonist - cell viability counter screen (AID 1259379).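 Also: MDA-kb2 human breast cancer cells carrying an MMTV luciferase reporter; series mostly up to about 92 µM; nearly all actives have a fitted effect of over 25% in size.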 The essentials: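 Cells: MDA-kb2 (MMTV-luc, AR and GR elements), 3,000/well, 5 hr settle. Added: nilutamide 3.0uM final, then compounds (15 conc.). Incubation: 16 hr, 37C, no CO2. Read-out: CellTiter-Fluor, 1 hr, fluorescence.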

Assay [10] is described as follows: qHTS assay to identify small molecule antagonists of the estrogen receptor beta (ER-beta) signaling pathway - cell viability counter screen (AID 1259382).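 Also: HEK293T cells carrying ER-beta-UAS-bla reporter stimulated with estradiol; series mostly up to about 92 µM; nearly all actives have a fitted effect of over 55% in size.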 Summed up: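 Cells: ER-beta-UAS-bla HEK293T, 2,000/well, 2% CS-FBS, 6 hr settle. Cpd + E2 (1nM final), 16 hr, 37C/5% CO2. Bla FRET substrate 2 hr RT, then CellTiter-Glo 30 min RT, luminescence.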
Assay [11] can be described thus: qHTS assay to identify small molecule agonists or antagonists of the thyroid stimulating hormone receptor (TSHR) signaling pathway - wild type cell line counter screen (AID 1259384; calls by dose curve). Summed up:
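Counter screen in untransfected Hek293: compounds (15-point titration, triplicate) plus phosphodiesterase inhibitor Ro20-1724 added after 18 h plating; 30 min RT. Intracellular cAMP via competitive d2/cryptate immunoassay, 1 h incubation.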

Assay [12] addresses Thyrotropin receptor (Homo sapiens) (UniProt P16473). The assay is described as follows: qHTS assay to identify small molecule antagonists of the thyroid stimulating hormone receptor (TSHR) signaling pathway (AID 1259385; calls by dose curve; also: nearly all actives have a fitted effect of over 20% in size). The essentials: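 Antagonist mode: compound-treated TSHR-expressing HEK293 cells were stimulated with 1.5 ng/mL TSH (final) in presence of Ro20-1724 for 30 min at RT. HTRF cAMP detection after 1 h; each compound tested at 15 concentrations, triplicate.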

Assay [13] in a line: qHTS assay to identify small molecule agonists of the estrogen receptor alpha (ER-alpha) signaling pathway in the presence of an antagonist - cell viability counter screen (AID 1259386).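 Also: series mostly up to about 92 µM; cells exposed to compounds for 22 h at 37 °C before the viability read; nearly all actives have a fitted effect of over 30% in size.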 Summed up:
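VM7Luc4E2, stripped-serum pre-culture 5 d; 24hr plating; +ICI-182,780 10.0nM final; cpds 15 conc, 22hr, 37C/5% CO2; CellTiter-Fluor added at 21hr, fluorescence 1hr later.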

Assay [14] can be described thus: qHTS assay to identify small molecule agonists of the estrogen receptor beta (ER-beta) signaling pathway - cell viability counter screen (AID 1259380). Also: nearly all actives have a fitted effect of over 30% in size. Also: potency is read from the fitted curve at half-maximal effect. Summed up: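 HEK293T ER-beta-UAS-bla; 2% CS-FBS; 6 hr pre-plate, 16 hr cpd at 37C/5% CO2; LiveBLAzer read first, then CellTiter-Glo 30 min RT, luminescence.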
Assay [15] has as its target Estrogen receptor (Homo sapiens) (UniProt P03372). The assay is described as follows: qHTS assay to identify small molecule agonists of the estrogen receptor alpha (ER-alpha) signaling pathway in the presence of an antagonist (AID 1259383; calls by dose curve; also: top concentration of the series differs between compounds; nearly all actives have a fitted effect of over 15% in size). The essentials:
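VM7Luc4E2, endog. ER-alpha + 4×ERE-luc; charcoal-stripped FBS, phenol red-free, 5 d; 24hr plating; +10.0nM ICI-182,780 (final); cpds 15 conc, 22hr, 37C/5% CO2; ONE-Glo luminescence.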

In assay [16] the target is Estrogen receptor beta (Homo sapiens) (UniProt Q92731). The experiment in a line: qHTS assay to identify small molecule agonists of the estrogen receptor beta (ER-beta) signaling pathway (AID 1259377; active = well fitted activation curve with a large enough effect in the signal ratio in the repeat runs, not every such curve was filed as active; the % refers to the signal ratio). Summed up: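 Screening used GripTite ER-beta-UAS-bla cells held in 2% charcoal-stripped FBS medium. After overnight (16 hr) compound incubation at 37C, beta-lactamase activity was detected with a FRET substrate by fluorescence.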

Assay [17] shares this target. The experiment in a line: qHTS assay to identify small molecule antagonists of the estrogen receptor beta (ER-beta) signaling pathway (AID 1259378; active = well fitted inhibition curve with a large enough effect in the signal ratio in the repeat runs, not every such curve was filed as active; the % refers to the signal ratio). The essentials:
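Antagonist mode: compounds added to beta-lactamase reporter HEK293T ER-beta-UAS cells stimulated with E2 (1nM final), 16 hr at 37C. LiveBLAzer B/G FRET substrate, 2 hours room temperature, fluorescence read-out.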

Sequence of Thyrotropin receptor (Homo sapiens) (P16473 whole entry, looked up): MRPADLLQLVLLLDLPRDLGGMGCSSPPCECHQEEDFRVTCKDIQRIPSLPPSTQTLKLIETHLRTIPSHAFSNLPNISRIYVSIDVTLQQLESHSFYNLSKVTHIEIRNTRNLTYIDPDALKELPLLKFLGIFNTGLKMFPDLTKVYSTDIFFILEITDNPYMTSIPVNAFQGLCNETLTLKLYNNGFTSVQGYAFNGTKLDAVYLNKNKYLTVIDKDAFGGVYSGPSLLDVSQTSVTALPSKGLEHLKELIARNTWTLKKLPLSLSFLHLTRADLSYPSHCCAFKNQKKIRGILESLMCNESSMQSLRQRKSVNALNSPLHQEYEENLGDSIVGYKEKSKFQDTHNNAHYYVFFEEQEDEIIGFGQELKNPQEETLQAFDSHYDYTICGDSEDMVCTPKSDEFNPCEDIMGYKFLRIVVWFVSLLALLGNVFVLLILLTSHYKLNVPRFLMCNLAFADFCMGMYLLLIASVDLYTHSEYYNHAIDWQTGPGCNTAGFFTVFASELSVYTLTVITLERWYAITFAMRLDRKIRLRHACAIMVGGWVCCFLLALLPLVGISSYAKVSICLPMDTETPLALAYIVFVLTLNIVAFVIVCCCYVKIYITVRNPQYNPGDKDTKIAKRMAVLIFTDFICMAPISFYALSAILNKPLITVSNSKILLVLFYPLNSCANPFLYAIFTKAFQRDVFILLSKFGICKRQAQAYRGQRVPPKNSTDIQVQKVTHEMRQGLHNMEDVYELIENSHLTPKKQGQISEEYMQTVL
Sequence of Estrogen receptor beta (Homo sapiens) (Q92731 whole entry, looked up): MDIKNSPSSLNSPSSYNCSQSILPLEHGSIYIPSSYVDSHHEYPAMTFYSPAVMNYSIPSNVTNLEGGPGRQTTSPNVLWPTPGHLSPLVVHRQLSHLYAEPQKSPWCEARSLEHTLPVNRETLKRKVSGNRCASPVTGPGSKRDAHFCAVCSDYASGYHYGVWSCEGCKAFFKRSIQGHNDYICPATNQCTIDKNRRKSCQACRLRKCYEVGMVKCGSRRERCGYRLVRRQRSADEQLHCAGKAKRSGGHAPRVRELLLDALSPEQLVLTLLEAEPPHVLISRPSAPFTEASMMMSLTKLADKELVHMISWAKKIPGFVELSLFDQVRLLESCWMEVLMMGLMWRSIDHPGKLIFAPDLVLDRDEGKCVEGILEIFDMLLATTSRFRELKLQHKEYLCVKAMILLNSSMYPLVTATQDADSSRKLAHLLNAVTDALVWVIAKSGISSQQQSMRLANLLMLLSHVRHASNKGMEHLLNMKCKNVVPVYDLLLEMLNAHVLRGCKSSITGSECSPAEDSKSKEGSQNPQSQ
Sequence of Estrogen receptor (Homo sapiens) (P03372 whole entry, looked up): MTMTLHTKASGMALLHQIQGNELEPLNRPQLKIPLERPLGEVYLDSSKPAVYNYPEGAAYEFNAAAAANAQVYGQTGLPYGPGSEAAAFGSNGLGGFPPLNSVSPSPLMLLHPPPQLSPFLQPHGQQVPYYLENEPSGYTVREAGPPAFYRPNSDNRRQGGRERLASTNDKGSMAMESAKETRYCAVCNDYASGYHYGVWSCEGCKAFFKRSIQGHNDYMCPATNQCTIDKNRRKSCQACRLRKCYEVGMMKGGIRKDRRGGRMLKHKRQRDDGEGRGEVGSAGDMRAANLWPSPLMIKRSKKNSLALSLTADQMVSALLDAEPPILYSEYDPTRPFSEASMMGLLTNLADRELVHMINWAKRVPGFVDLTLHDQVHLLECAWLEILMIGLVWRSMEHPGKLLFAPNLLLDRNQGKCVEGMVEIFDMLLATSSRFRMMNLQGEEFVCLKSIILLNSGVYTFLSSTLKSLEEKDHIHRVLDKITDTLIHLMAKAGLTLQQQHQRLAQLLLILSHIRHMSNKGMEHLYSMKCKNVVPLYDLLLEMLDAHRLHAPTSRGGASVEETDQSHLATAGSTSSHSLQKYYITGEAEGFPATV

For `CCCCNc1cc(C(=O)O)cc(S(N)(=O)=O)c1Oc1ccccc1`, the outcome in assay [1], in [2], in [4], in [10] and in assay [11] was inactive. Besides, the Potency entry in assay [3], in assay [5], in [6], in [7], in assay [8] and in assay [9] was “inactive” in each case. Moreover, the Potency result in [12] and in [13] was “inactive” in each case.
In the case of `COc1ccc2nc(NC(=O)Nc3ccccc3)sc2c1`, the result in assay [1], in assay [2], in [4] and in assay [11] was inactive. For the same compound, the Potency in assay [3] is 3.35 µM (active); in assay [14], 10.6 µM (active). Also, the Potency result in assay [5], in assay [6], in [7], in assay [8], in [9] and in assay [12] was “inactive” throughout. Moreover, the Potency entry in [13] is “inactive”.
Turning to `CCC(=O)Nc1ccc(O)cc1`, the result in [1], in assay [2], in assay [4], in assay [10] and in assay [11] was inactive. For the same compound, the Potency result in [3], in assay [5], in [6], in [7], in assay [8] and in assay [9] was “inactive” each time. Also, the Potency entry in assay [14], in [15], in [12] and in assay [13] was “inactive” in each case.
As for `C=CC(C)(O)CC/C=C(\C)CCC=C(C)C` (stereo not given), the outcome in [1], in assay [2], in [4], in [16] and in [10] was inactive. Also, the Potency entry in assay [3], in assay [5], in [6], in assay [7], in [8] and in [9] was “inactive” each time. The Potency result in assay [14] and in assay [13] was “inactive” each time.
As to `COc1cc(N)c(Cl)cc1C(=O)NC1CCN(Cc2ccccc2)CC1`, the result in [1], in assay [2], in assay [4], in assay [16], in [10] and in [11] was inactive. The Potency entry in assay [3], in assay [5], in assay [6], in [7], in assay [17] and in assay [9] was “inactive” throughout. The Potency result in [15] is “inactive”.
`CCCNC(C)C(=O)Nc1c(C)csc1C(=O)OC` (stereo not given): the outcome in assay [1], in assay [2], in assay [4], in assay [10] and in assay [11] was inactive. For the same compound, the Potency result in assay [3], in assay [5], in [6], in [7], in assay [8] and in assay [9] was “inactive” each time. Also, the Potency result in assay [14], in assay [15], in assay [12] and in [13] was “inactive” each time.
In the case of `Cc1ccccc1C(=O)Nc1ccc(C(=O)N2CCCC(O)c3cc(Cl)ccc32)c(C)c1` (stereo not given), the outcome in [1], in assay [4] and in [10] was inactive. Also, the Potency result in assay [3], in assay [5], in [6], in assay [7], in assay [8] and in [9] was “inactive” each time. In addition, the Potency entry in [13] was “inactive”. The Potency in assay [14] was 23.7 µM (active).
Take `O=C(Cl)c1cccc([N+](=O)[O-])c1`: the result in [1], in assay [4], in assay [16], in assay [10] and in assay [11] was inactive. The Potency entry in [3], in [5], in assay [6], in [7], in assay [8] and in assay [17] was “inactive” each time. Further, the Potency result in assay [9], in assay [14], in assay [15], in assay [12] and in assay [13] was “inactive” throughout.
As to `O=c1[nH]cnc2c1ncn2[C@@H]1O[C@H](CO)[C@@H](O)[C@H]1O`, the result in assay [1], in [2], in assay [16] and in [10] was inactive. Also, the Potency result in assay [3], in assay [5], in [6], in assay [7], in assay [8] and in assay [17] was “inactive” each time. In addition, the Potency result in [9], in assay [14] and in assay [13] was “inactive” throughout.
Take `C/C(=N\O)[C@@H](C)NCC(C)(C)CN[C@H](C)/C(C)=N/O`: the outcome in [1], in assay [4], in assay [10] and in assay [11] was inactive. Besides, the Potency entry in assay [3], in [5], in [6], in assay [7], in assay [8] and in [9] was “inactive” each time. The Potency entry in [14], in [12] and in assay [13] was “inactive” each time.

The values are drawn from PubChem BioAssay (Tox21).
